Tests used:
Test in all cases: PBM binding z-score (relative to random genomic background probes); higher = stronger binding; sequences stand for … in GC…GCGATTGACAGCGTAGAATGAAGG
[1] = test system: FXR:RXRa (NR concentration 270 nM, RXRa partner concentration 90 nM)
Procedure, shortened: (§1)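 Scanned fluorescence from custom Agilent 4×180K protein-binding microarrays was regression-normalized. Binding z-scores use random background probes as reference. Ligand-free nuclear receptor dimers were incubated on the arrays for 1 h and detected with antibodies against each partner (one per run).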

[2] = test system: LXRa:RXRa (NR concentration 270 nM, RXRa partner concentration 90 nM)
Procedure, shortened: as §1

[3] = test system: LXRa homodimer (NR concentration 270 nM)
Procedure, shortened: as §1

[4] = test system: LXRb:RXRa (NR concentration 270 nM, RXRa partner concentration 90 nM)
Procedure, shortened: as §1

[5] = test system: LXRb homodimer (NR concentration 270 nM)
Procedure, shortened: as §1

[6] = test system: PPARa:RXRa (NR concentration 270 nM, RXRa partner concentration 90 nM)
Procedure, shortened: as §1

[7] = test system: PPARg:RXRa (NR concentration 180 nM, RXRa partner concentration 90 nM)
Procedure, shortened: as §1

[8] = test system: PPARg:RXRa 270nM:90nM, anti-RXR (NR concentration 270 nM, RXRa partner concentration 90 nM)
Procedure, shortened: as §1

[9] = test system: PPARg:RXRa 30nM:10nM, anti-RXR (NR concentration 30 nM, RXRa partner concentration 10 nM)
Procedure, shortened: as §1

[10] = test system: PPARg:RXRa 90nM:30nM, anti-RXR (NR concentration 90 nM, RXRa partner concentration 30 nM)
Procedure, shortened: as §1

[11] = test system: PPARg:RXRa DBDmut IVT, anti-RXR (DBD mutation: RXRa K156A/R161A, NR concentration 270 nM, RXRa partner concentration 90 nM)
Procedure, shortened: as §1

[12] = test system: PPARg:RXRa IVT, anti-PPARg (NR concentration 270 nM, RXRa partner concentration 90 nM)
Procedure, shortened: as §1

[13] = test system: PPARg DBDmut:RXRa IVT, anti-PPARg (DBD mutation: PPARg1 K132A/R137A, NR concentration 270 nM, RXRa partner concentration 90 nM)
Procedure, shortened: as §1

[14] = test system: PPARg DBDmut IVT, anti-PPARg (DBD mutation: PPARg1 K132A/R137A, NR concentration 270 nM)
Procedure, shortened: as §1

[15] = test system: PPARg homodimer (NR concentration 180 nM)
Procedure, shortened: as §1

[16] = test system: PXR:RXRa (NR concentration 270 nM, RXRa partner concentration 90 nM)
Procedure, shortened: as §1

[17] = test system: PXR homodimer (NR concentration 270 nM)
Procedure, shortened: as §1

[18] = test system: RARa:RXR (NR concentration 270 nM, RXRa partner concentration 90 nM)
Procedure, shortened: as §1

[19] = test system: RARa homodimer (NR concentration 270 nM)
Procedure, shortened: as §1

[20] = test system: RARb:RXRa (NR concentration 270 nM, RXRa partner concentration 90 nM)
Procedure, shortened: as §1

Sequence | PBM binding z-score [1] | PBM binding z-score [2] | PBM binding z-score [3] | PBM binding z-score [4] | PBM binding z-score [5] | PBM binding z-score [6] | PBM binding z-score [7] | PBM binding z-score [8] | PBM binding z-score [9] | PBM binding z-score [10] | PBM binding z-score [11] | PBM binding z-score [12] | PBM binding z-score [13] | PBM binding z-score [14] | PBM binding z-score [15] | PBM binding z-score [16] | PBM binding z-score [17] | PBM binding z-score [18] | PBM binding z-score [19] | PBM binding z-score [20]
TCTAGGAGGACACGAAAGGTCAGAGCTCGACATC | 3.28 | 3.77 | 3.29 | 3.49 | -0.113 | 3.91 | 1.98 | 3.19 | 2.99 | 2.51 | 2.31 | 2.52 | 0.115 | -0.502 | 2.04 | 4.08 | 0.408 | 4.32 | 1.42 | 4.35
GCTGCTAGGTCAACTGATGGTCAGCTACAGCTCG | 4.25 | 2.91 | 0.26 | 1.97 | 0.014 | 3.65 | 2.65 | 2.9 | 0.862 | 1.99 | 4.96 | 3.94 | -0.525 | -0.577 | 1.97 | 1.62 | -0.454 | 2.71 | -0.247 | 4.15
ATCTCTCGGTAACAAGTTCAGTGAAAGAGAGGAC | 0.379 | 0.429 | 0.428 | 0.549 | 0.942 | 0.533 | 0.157 | 0.369 | 0.251 | 0.484 | -0.852 | 0.6 | 0.792 | 1.21 | 0.807 | 1.46 | 1.77 | 0.694 | 0.38 | 1.49
CCAGACAGGGGAAAGGTAACTCAGTCTGGTACGC | -0.0858 | -0.233 | -0.21 | 0.0681 | -0.648 | 1.46 | 2.34 | 3.79 | 1.37 | 3.25 | -0.0945 | 0.279 | -0.482 | -1.01 | 0.356 | 0.0184 | -0.106 | 0.15 | -0.374 | 0.202
GGAACGAGGGCCAGTTGATAGCAGAGTTTGATGG | -0.532 | -0.8 | -0.645 | -1.21 | -0.96 | -0.53 | 0.258 | -0.67 | -0.491 | -0.758 | 0.134 | -0.54 | -0.953 | -0.88 | -0.513 | -0.515 | -0.158 | -0.522 | -1.03 | 0.217
AGAATGAGGTTACCAAAGATCAGGGAGACGCTTG | 2.11 | 6.33 | -0.321 | 3.23 | -0.156 | 3.38 | 2.8 | 2.92 | 1.02 | 2.15 | 3.87 | 3.22 | 1.19 | 0.476 | 0.567 | 1.53 | 0.0174 | 1.99 | 0.112 | 2.15
ATACCAAGGTGATCGTGAGGTCGTTGATACTAAC | 1.86 | 1.35 | 0.615 | 1.5 | 0.284 | 1.67 | 0.613 | 0.439 | 0.0505 | 0.47 | 0.604 | 1.28 | 0.214 | 0.382 | 1.03 | 2.86 | 1.53 | 1.82 | 0.745 | 1.42
ATCTGTAGGTAAGACTCAGTTCAGTGAAGAACGC | 0.0473 | 0.226 | 0.296 | 0.0254 | -0.0598 | 0.0967 | 0.00745 | 0.0947 | -0.305 | -0.0173 | 1.14 | 0.619 | 1.11 | 1.11 | 0.0779 | 1.18 | 1.28 | 0.421 | 0.498 | 0.161
TCTGCTAGGTCAACGACGGTCAGCTAATCTGCTA | 3.49 | 4.34 | 0.203 | 1.97 | 0.156 | 3.28 | 2.09 | 2.97 | 1.76 | 2.26 | 3.89 | 3.94 | 0.0425 | 0.346 | 0.772 | 2.08 | -0.714 | 2.4 | -1.12 | 4.13
TCTTGTAGATCAATAGAGGTTAAGAATGTGCGCT | 0.658 | 2.14 | 0.456 | 1.44 | 0.239 | 1.91 | 0.259 | 1.56 | 2.73 | 1.97 | 2 | 1.37 | 0.489 | 0.485 | 0.502 | 1.65 | 0.282 | 1.86 | 0.562 | 0.764
GCTGCTAGGTCAACTGATGGTCAGGTAAAGCTCG | 4.16 | 2.9 | 0.318 | 2.37 | 0.0406 | 3.7 | 2.95 | 3.33 | 0.765 | 1.9 | 4.69 | 4.23 | -0.376 | -0.724 | 2.17 | 1.83 | -0.677 | 3.15 | 0.327 | 4.45
ATCTCTAGGTAACAGTTCAGTGAATCCCGAGGAT | 0.279 | 0.179 | 0.588 | 0.193 | 0.937 | 2.24 | 3.39 | 4.74 | 3.06 | 4.55 | 3.65 | 3.42 | 1.56 | 1 | 0.452 | 0.487 | 0.757 | 0.576 | 0.915 | 1.01
TCTTGTAGATCAAAGATTAAGAAAGCCGAAGCCT | 0.277 | 0.499 | -0.302 | 0.245 | -0.0264 | 1.12 | 1.55 | 3.63 | 3.56 | 3.75 | 1.71 | 0.407 | 0.363 | 0.404 | -0.224 | 0.137 | -0.525 | 0.257 | 0.694 | -0.16
AGTCAAAGTTCATCTAGGTAACGTACGATATGCT | 6.96 | 6.13 | 5.65 | 3.91 | 1.59 | 5.05 | 6.7 | 6.46 | 3.66 | 5.86 | 1.04 | 4.13 | 1.4 | 2.09 | 2.4 | 5.22 | 6.7 | 3.95 | 1.06 | 5.06

— the supplement of paper PMC6555819
